Data published in the supplement of paper PMC8773631.
Where a name gives a salt, the structure may show the parent alone. ± gives the uncertainty stated by the source.

System: NCC-MFS5-C1
Test: cell viability relative to DMSO control; higher = less growth inhibition
Conditions: 10 µM; treatment time: 3 days
Procedure: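 NCC-MFS5-C1 myxofibrosarcoma cells (1x10^4 per well, 384-well) were treated on day 2 with 10 µM of each drug. On day 5, viability was read by CCK-8 absorbance at 450 nm and normalised to the DMSO control (%), n = 2.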

Structure (SMILES)	cell viability [%]
CCCCCCNC(=O)n1cc(F)c(=O)[nH]c1=O [Carmofur]	81.5 ± 1.1
CCN(CC)CCNC(=O)c1c(C)[nH]c(/C=C2\C(=O)Nc3ccc(F)cc32)c1C [Sunitinib]	67.9 ± 9.6
Cc1nc(Nc2ncc(C(=O)Nc3c(C)cccc3Cl)s2)cc(N2CCN(CCO)CC2)n1 [Dasatinib Monohydrate]	60.9 ± 3.2
Cc1ccc(NC(=O)c2ccc(CN3CCN(C)CC3)cc2)cc1Nc1nccc(-c2cccnc2)n1 [Imatinib Mesylate (STI571)]	69.6 ± 1.4
Cc1[nH]c(/C=C2\C(=O)Nc3ccccc32)c(C)c1CCC(=O)O [Orantinib (TSU-68, SU6668)]	80.2 ± 1.5
CC#CCn1c(N2CCC[C@@H](N)C2)nc2c1c(=O)n(Cc1nc(C)c3ccccc3n1)c(=O)n2C [Linagliptin]	92.8 ± 5.3
C/C=C1\NC(=O)[C@H]2CSSCC/C=C/[C@H](CC(=O)N[C@H](C(C)C)C(=O)N2)OC(=O)[C@H](C(C)C)NC1=O [Romidepsin (FK228, Depsipeptide)]	-1.35 ± 0.8
C=CC(=O)N1CCC[C@@H](n2nc(-c3ccc(Oc4ccccc4)cc3)c3c(N)ncnc32)C1	79.2 ± 0.35
CC1=C(/C=C/C(C)=C/C=C/C(C)=C/C(=O)O)C(C)(C)CCC1 [Tretinoin]	78.5 ± 4.5
Nc1ccn([C@@H]2O[C@H](CO)[C@@H](O)C2(F)F)c(=O)n1 [Gemcitabine HCl]	79.5 ± 5
COc1cc(Nc2ncc(F)c(Nc3ccc4c(n3)N(COP(=O)(O)O)C(=O)C(C)(C)O4)n2)cc(OC)c1OC [Fostamatinib (R788)]	29.5 ± 0.8
